This note sets out measurements from article PMC4336329 (PLoS ONE, 2015).

SMILES strings stand for the structures. In all, about 310,000 compounds went through this assay and about 2,200 (0.71%) showed an effect of 50% or more. The effect is printed as a negative number. The sample as a whole holds a higher share of strong results than the screen did.

For this assay, the target named is human ether-à-go-go-related gene (hERG) potassium channel (human, UniProt Q12809). The assay is described as follows: primary screen, population patch clamp on CHO cells stably expressing hERG; higher = less effect of the substance.
human ether-à-go-go-related gene (hERG) potassium channel, sequence (Q12809 whole entry, looked up): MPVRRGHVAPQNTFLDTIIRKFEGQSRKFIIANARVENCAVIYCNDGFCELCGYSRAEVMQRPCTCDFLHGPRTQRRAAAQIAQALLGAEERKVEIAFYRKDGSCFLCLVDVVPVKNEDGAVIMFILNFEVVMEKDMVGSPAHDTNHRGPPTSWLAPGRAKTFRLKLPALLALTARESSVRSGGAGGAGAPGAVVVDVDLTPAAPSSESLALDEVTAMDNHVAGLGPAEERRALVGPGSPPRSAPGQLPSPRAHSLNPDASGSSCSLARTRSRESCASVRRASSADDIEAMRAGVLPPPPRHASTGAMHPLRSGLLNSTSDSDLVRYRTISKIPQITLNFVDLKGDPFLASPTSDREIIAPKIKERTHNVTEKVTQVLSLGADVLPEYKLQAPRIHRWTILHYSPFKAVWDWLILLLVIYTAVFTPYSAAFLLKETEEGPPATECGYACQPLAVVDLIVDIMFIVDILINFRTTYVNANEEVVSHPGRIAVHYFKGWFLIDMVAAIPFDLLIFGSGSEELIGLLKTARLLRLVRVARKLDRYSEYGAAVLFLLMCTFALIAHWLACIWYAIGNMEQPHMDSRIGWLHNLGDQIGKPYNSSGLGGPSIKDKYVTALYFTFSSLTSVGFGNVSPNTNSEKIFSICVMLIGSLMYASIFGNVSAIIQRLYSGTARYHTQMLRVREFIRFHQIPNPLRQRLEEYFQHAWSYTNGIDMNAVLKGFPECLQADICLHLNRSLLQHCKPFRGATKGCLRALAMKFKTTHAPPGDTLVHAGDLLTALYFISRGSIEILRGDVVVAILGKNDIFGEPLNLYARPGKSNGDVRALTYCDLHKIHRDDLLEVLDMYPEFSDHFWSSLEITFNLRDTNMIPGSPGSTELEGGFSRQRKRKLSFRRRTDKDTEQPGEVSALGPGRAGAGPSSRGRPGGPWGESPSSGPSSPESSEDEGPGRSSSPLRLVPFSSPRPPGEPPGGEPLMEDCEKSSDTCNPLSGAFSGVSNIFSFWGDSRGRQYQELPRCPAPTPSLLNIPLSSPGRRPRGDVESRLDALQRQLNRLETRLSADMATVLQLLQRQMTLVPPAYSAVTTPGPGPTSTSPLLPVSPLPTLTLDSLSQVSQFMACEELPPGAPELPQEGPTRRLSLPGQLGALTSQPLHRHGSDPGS
`Cc1cc(C)nc(SCc2nnc(SCC(N)=O)n2Cc2ccco2)n1`: the “hERG current change (%, negative = inhibition) at 1uM” value is recorded as -3.7%.
For `CC(=O)Nc1ccc2c(c1)nc(CCN1CCN(c3ccccn3)CC1)n2C`, the “hERG current change (%, negative = inhibition) at 1uM” value was determined as 12%.
Then `CS(=O)(=O)Nc1ccc(Cc2noc(-c3ccc4[nH]cc(CCN)c4c3)n2)cc1.O`, with 18.4%; and `COc1ccc2oc3cc(C)[n+]([O-])c(-c4ccc(Br)cc4)c3c2c1`, with 4.46%; and `Cc1ccsc1C(=O)C1CCCN(Cc2cc(F)ccc2-n2cccn2)C1` (stereo not shown), with -45.5%.
Then `C/C(N)=C(\C#N)C(=O)NCc1ccccn1`, with 10.9%; and `OCCCC1CCCCN1Cc1nc(Cc2ccccc2Cl)no1` (stereo not shown), with -65.5%; and `CC(C)(C)n1ncc2c(=O)n(Cc3cccc(Cl)c3)cnc21`, with -10.1%.
Then `CCOc1ccccc1CN1CCCC(C(=O)c2ccc(OC)c(OC)c2)C1` (stereo not shown), with -51.1%; and `CCN(CC)c1ccc(NC(=O)CN2CCN(CC(=O)Nc3ccc(OC)cc3)CC2)cc1`, with -59.5%.
Turning to `COC(=O)C(C)NC(=S)N1CC2C[C@@H](C1)Cn1c2cccc1=O` (stereo partly shown), the “hERG current change (%, negative = inhibition) at 1uM” value is reported as 15.6%.
On to `CCC(=O)Nc1ccc2c(c1)nc(CCN1CCN(c3ccccn3)CC1)n2C`, for which the “hERG current change (%, negative = inhibition) at 1uM” value is recorded as 4.59%.
Then `Cc1ccc(NC(=O)C(c2ccccc2)N2CCN(CC(=O)NC3CC3)CC2)cc1Cl` (stereo not shown), with -2.31%; and `O=C(c1ccccn1)C1CCCN(Cc2cn[nH]c2-c2cc3ccccc3o2)C1` (stereo not shown), with -23.5%.
In the case of `COc1cccc(NC(=S)NNC(=O)Cn2nc(C(F)(F)F)cc2C)c1`, the “hERG current change (%, negative = inhibition) at 1uM” value is 9.84%.
In the case of `CCCCn1c(NC(=O)c2ccc(Br)o2)c(C(=O)OCC)c2nc3ccccc3nc21`, the “hERG current change (%, negative = inhibition) at 1uM” value is on record as -17.9%.
The same measure for `COc1ccc(S(=O)(=O)N2CCN(C3CCN(Cc4ccccc4)CC3)CC2)cc1`: -15.6%; for `O=C(c1cc(-c2ccc(Cl)cc2)n(-c2ccc(Cl)cc2)n1)N1CCOCC1`: -56.8%.
Then `Cc1ccccc1OCCC(=O)Nc1ccc(S(=O)(=O)N(C)C2CCN(C)CC2)cc1`, with 20.4%; and `O=C1c2ccccc2C(=O)N1CCCc1nc(-c2ccccn2)no1`, with -4.38%.
The same measure for `CC(=O)N1CCN(c2ccc(NC(=O)c3ccc(Br)o3)cc2Cl)CC1`: -1.25%.
With `O=C(/C=C/c1ccccc1)Nc1cc(S(=O)(=O)N2CCOCC2)ccc1N1CCCC1`, the “hERG current change (%, negative = inhibition) at 1uM” value is listed as 15.7%.
Then `Cc1ccccc1CNC(=O)Cc1ccccc1[N+](=O)[O-]`, with 0.014%.
Then `O=C(c1sc2cccc(F)c2c1Cl)N1CCN(c2ncccn2)CC1`, with -65.4%.
The same measure for `N#Cc1nc(COc2cccc(Cl)c2)oc1NCc1ccco1`: -1.39%; for `C=CCN(c1ccccc1)S(=O)(=O)c1cccc(C(=O)NCC(c2ccccc2OC)N2CCCC2)c1` (stereo not shown): -12.9%.
Consider `Clc1ccc(SCCOCCN2CCCCC2)cc1.O=C(O)C(=O)O`, for which the “hERG current change (%, negative = inhibition) at 1uM” value is -61.1%.
Then `CCc1nn(CC(=O)NCCCN2CCOCC2)c(=O)c2cc3sccc3n12`, with 15.6%.
Then `Nc1c(-c2ccc(Cl)cc2)cnc2c(-c3ccccc3)cnn12`, with 18.5%; and `Cc1ccc(-n2ncc3c2CC(C)(C)CC3NC(=O)c2ccc[n+]([O-])c2)cc1` (stereo not shown), with 7.22%.
The same measure for `COC(=O)c1[nH]c2ccccc2c1NC(=O)C(C)N1CC(C)OC(C)C1` (stereo not shown): 10.2%; for `O=C(NCC1CCCO1)C(c1ccncc1)N(Cc1ccc(F)cc1)C(=O)CN1C(=O)c2ccccc2S1(=O)=O` (stereo not shown): -51.2%; for `S=C1N(c2ccccc2)C(c2ccccc2)N2CCCN12` (stereo not shown): 6.76%.
For `O=C(COc1ccc(F)cc1)Nc1c(C(=O)N2CCC(N3CCCCC3)CC2)oc2ccccc12`, the “hERG current change (%, negative = inhibition) at 1uM” value was -33.8%.
Then `O=C(COC(=O)c1ccccn1)NC(=O)c1ccccc1`, with -5.45%.
As for `Cc1ccc(S(=O)(=O)N(CC(O)CN2C(=O)NC(C)(C)C2=O)c2ccccc2)cc1` (stereo not shown), the “hERG current change (%, negative = inhibition) at 1uM” value came out at -28.4%.
`COc1ccc(NC(=O)CN2CCC(C(N)=O)CC2)cc1`: the “hERG current change (%, negative = inhibition) at 1uM” value is 2.62%.
Then `CC(Nc1nc(N2CCN(CCO)CC2)nc2ccccc12)c1ccccc1` (stereo not shown), with -25.9%.
The same measure for `Cc1ccc(NC(=O)C2C(c3ccccc3)C2(Cl)Cl)c(C)c1` (stereo not shown): 2.95%; for `[Cl-].c1ccc(C[n+]2cccc3c4ccccc4ccc32)cc1`: -2.14%; for `COc1ccc(-c2cc(C)no2)cc1S(=O)(=O)N(C)c1cccc(C)c1`: -62.5%.
Then `CCC1CCCCN1CCCNC(=O)C1CCC(CNS(=O)(=O)c2c(C)cc(C)cc2C)CC1` (stereo not shown), with -3.19%; and `O=C(/C=C/c1ccc(Cl)cc1)N1CCN(c2ccc([N+](=O)[O-])c(N3CCOCC3)c2)CC1`, with -11.1%.
With `Cc1cccc(OCCSCc2nc3ccccc3[nH]2)c1`, the “hERG current change (%, negative = inhibition) at 1uM” value was 12.1%.
Then `CCCCn1c(N)c(N(CCOC)C(=O)C2CCN(S(=O)(=O)c3ccc(C)cc3C)CC2)c(=O)[nH]c1=O`, with 14.6%; and `Cn1c(=O)n(C)c2cc(NS(C)(=O)=O)ccc21`, with 8.26%; and `Cc1ccc(NC(=O)NCCCCc2ccccc2)cc1`, with 14.4%.
Regarding `O=c1[nH]c(CN2CCN(C/C=C/c3ccccc3)CC2)nc2cc(Cl)ccc12`, the “hERG current change (%, negative = inhibition) at 1uM” value is reported as -108%.
As for `CCn1c2ccccc2c2cc(NC(=O)CSc3nnc(-c4cccc(Cl)c4)o3)ccc21`, the “hERG current change (%, negative = inhibition) at 1uM” value is on record as 9.78%.
Then `Cc1ccc(CCNC(=O)C2CCCN(S(=O)(=O)N3CC(C)CC(C)C3)C2)cc1` (stereo not shown), with 16.3%.
Take `CCOCCCn1c(=NC(=O)c2ccc(OC)c(OC)c2)c(C#N)cc2c(=O)n3cccc(C)c3nc21`: the “hERG current change (%, negative = inhibition) at 1uM” value was found to be -11%.
Then `CCOC(=O)C1(CCOc2ccccc2)CCN(C(=O)CCSC)CC1`, with -11.3%.
Then `O=[N+]([O-])c1cccc(/C=N/NC2=NCCCCC2)c1`, with -70.9%.
The same measure for `O=C(Nc1ccnn1C1CCN(C/C=C/c2ccccc2)CC1)c1cccc(F)c1`: -58.5%.
For the compound `O=S(=O)(NCc1cccnc1)c1ccc(Br)c2ccccc12`, the “hERG current change (%, negative = inhibition) at 1uM” value came out at 7.97%.
